Laboratory results: PubChem BioAssay (NCI)
This is part of a sample that, as a whole, favours compounds with a hit. Of some 83,000 tested, about 20% had one in any assay.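 Single-concentration screen, 48 h exposure, 96-well plates. Endpoint: percent growth. Below 10 = active.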 Values without a mark were called inactive. Calls of active or inactive are those of the source.

Columns and labels:
Assay in all cases: NCI-60 one-dose screen, 48 h (100 = growth as untreated, 0 = no growth, -100 = all killed)
Details in all cases: 10 µM unless noted
NCI-H23 lung = test system: NCI-H23 lung
NCI-H226 lung = test system: NCI-H226 lung
NCI-H322M lung = test system: NCI-H322M lung
HOP-62 NSCLC = test system: HOP-62 NSCLC
NCI-H460 lung = test system: NCI-H460 lung
NCI-H522 lung = test system: NCI-H522 lung
A549/ATCC NSCLC = test system: A549/ATCC NSCLC
786-0 renal = test system: 786-0 renal
COLO 205 colon = test system: COLO 205 colon
DU-145 prostate = test system: DU-145 prostate
K-562 leukemia = test system: K-562 leukemia
MALME-3M melanoma = test system: MALME-3M melanoma
MDA-MB-231 breast = test system: MDA-MB-231 breast
RXF 393 renal = test system: RXF 393 renal
SF-268 CNS = test system: SF-268 CNS
SF-295 CNS = test system: SF-295 CNS
SF-539 CNS = test system: SF-539 CNS
UACC-257 melanoma = test system: UACC-257 melanoma
M14 melanoma = test system: M14 melanoma
HCT-15 colon = test system: HCT-15 colon

Row | Structure (SMILES) | growth (NCI-H23 lung) | growth (NCI-H226 lung) | growth (NCI-H322M lung) | growth (HOP-62 NSCLC) | growth (NCI-H460 lung) | growth (NCI-H522 lung) | growth (A549/ATCC NSCLC) | growth (786-0 renal) | growth (COLO 205 colon) | growth (DU-145 prostate) | growth (K-562 leukemia) | growth (MALME-3M melanoma) | growth (MDA-MB-231 breast) | growth (RXF 393 renal) | growth (SF-268 CNS) | growth (SF-295 CNS) | growth (SF-539 CNS) | growth (UACC-257 melanoma) | growth (M14 melanoma) | growth (HCT-15 colon)
1 | C[n+]1c2ccccc2c(NC2CCNCC2)c2[nH]c3ccccc3c21 | 3.72% (active) | 6.63% (active) | -38.2% (active) | 26.5% | -0.0252% (active) | -73.2% (active) | 1.98% (active) | 58% | -1.65% (active) | -1.88% (active) | 12.7% | -15.7% (active) | 17.1% | -13.7% (active) | -31% (active) | 13.6% | 16.7% | 57.2% | 60.1% | 87.5%
2 | O=c1cc(-c2cccnc2)oc2c1ccc1ccccc12 | 69.9% | 91.5% | 117% | 88.6% | 70.4% | 62% | 65.6% | 81.3% | 80.5% | 88.6% | 53.9% | 156% | 70.7% | 68% | 54.8% | 70.1% | 54.6% | 82.9% | 103% | 72.7%
3 | CCCCCCCCSc1ncnc2c1ncn2CO | 50.8% | 58.5% | 140% | 82.7% | 86.6% | 66.4% | 102% | 85.5% | 104% | 90.9% | 73.7% | 118% | 98.2% | 55.2% | 97.6% | 67.7% | 86.3% | 81.6% | 97.7% | 97.1%
4 | O=C(Oc1ccc[nH]c1=O)c1cccc(Cl)c1 | 95.6% | 109% | 99.9% | 90.5% | 100% | 95.3% | 101% | 90.7% | 84.4% | 113% | 104% | 104% | 103% | 163% | 101% | 108% | 88.2% | 113% | 95.8% | 91.2%
5 | O=c1ccn(C2OC(CO)C(O)C2F)c(=O)[nH]1 (stereo not given) | 90.5% | 101% | 117% | 103% | 113% | 109% | 109% | 99.2% | 128% | 119% | 117% | 116% | 117% | 132% | 111% | 105% | 103% | 114% | 108% | 112%
6 | CN1COc2ccc3ccccc3c2C1 | 88.8% | 93.7% | 91.4% | 80.1% | 107% | 90.3% | 97.4% | 91% | 133% | 107% | 99.7% | 111% | 102% | 107% | 100% | 96.1% | 84.9% | 107% | 86.4% | 106%
7 | NC(=O)N/N=C/c1ccc(Br)o1 | 97.7% | 98.8% | 101% | 94.2% | 110% | 89.7% | 106% | 105% | 98.6% | 110% | 104% | 106% | 99% | 112% | 99.6% | 103% | 101% | 105% | 101% | 96.1%
8 | CC(C)(C)c1ccc(C(O)CCCN2CCC(C(O)(c3ccccc3)c3ccccc3)CC2)cc1 (stereo not given) | 4.7% (active) | 57.5% | 53.8% | -79.5% (active) | -84.9% (active) | -74.6% (active) | -39.8% (active) | -97.4% (active) | -86.9% (active) | -75.7% (active) | -39.9% (active) | -78.5% (active) | -89.4% (active) | -97.8% (active) | -65.6% (active) | -69.7% (active) | -76.4% (active) | -78.2% (active) | -91.3% (active) | -73.7% (active)
